Pf growth 48h – P. falciparum growth inhibition at 48 hours (one generation) | P. falciparum luciferase growth in erythrocytes, 48 h | Potency, µM (doses to about 28.7 µM), inactives show at the highest dose activity change, negative = inhibition, actives largely listed as inhibitors | 310,000 compounds, 5.9% hits | AID 504832; further: on the % scale 0 is the no-effect control and ±100 the full control effect
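Luminescence readout; reporter = integrated firefly luciferase in P. falciparum. RBC culture at 2% hematocrit, 0.1% parasitemia final, 37 C/5% CO2; decreased signal taken as growth inhibition.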
AMA1 RON2 block – disrupts binding of P. falciparum AMA1 to RON2; AlphaScreen AMA1-biotinylated RON2 peptide binding; Potency, µM (series often up to 58.2 µM), for the others: top-dose activity change, negative = inhibition, usual class: inhibitors; 360,000 compounds, 0.2% hits; AID 720542;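 further: 0% = vehicle wells and -100% = peptide control; nearly all actives have a fitted effect of over 45% in size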
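AMA1 (3D7) with his tag at 25 nM final met compounds first, then biotinylated RON2 peptide at 25 nM; detection used donor plus acceptor beads, 10 µg/mL apiece, read by AlphaScreen after 30 min at room temperature.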
SARS PLpro yeast – blocks SARS-CoV papain-like protease in a yeast assay; S. cerevisiae expressing SARS-CoV PLpro, growth rescue; Potency, µM (top dose mostly 32.9 µM), inactives show at the highest dose activity, positive = growth rescue, most hits filed as activators; 330,000 compounds, 0.19% hits; AID 485353; calls by dose curve; further: 0% is about no effect; nearly all actives have a fitted effect of over 55% in size
Pf growth 96h – P. falciparum growth inhibition at 96 hour, primary screen for plastid delayed-death inhibitors; P. falciparum luciferase reporter growth, 96 h; Potency, µM (doses to about 28.7 µM), inactives show at the highest dose activity change, negative = inhibition, usual class: inhibitors; 320,000 compounds, 6.9% hits; further: on the % scale 0 is the no-effect control and ±100 the full control effect
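Compounds incubated with erythrocytes infected by luciferase-expressing P. falciparum (2% hematocrit, 0.05% parasitemia final) for 96 hours, 37 C in 5% CO2. Growth inhibition scored as decreased luciferase luminescence.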
Starred values were filed as active, the others as inactive; ? = inconclusive; . = not tested or not shown; [ ] = another dose, or the depositor's remark. In the library only some 9.4% were active in any assay of this set; here they are far more common. Unless noted, the call rests on the fitted dose curve; in most records, active means well fitted curve in the direction sought with a large enough effect; inconclusive means small, poorly fitted or top-dose-only effect, or another doubt; inactive means no such curve, though single readings can be large; an effect the other way counts as inactive or inconclusive. Potency means the concentration at half of the fitted maximal effect.

SMILES	Pf growth 48h	AMA1 RON2 block	SARS PLpro yeast	Pf growth 96h
CCOc1ccc(C(=O)OCC(=O)NCC2CCCO2)cc1 (configuration not stated)	.	0.7%	-4.4%	.
OC(CNCc1ccco1)Cn1c2ccc(Br)cc2c2cc(Br)ccc21 (configuration not stated)	.	-0.6%	-6.7%	0.294µM*
Cc1cc(C(=O)Nc2c(C)nn(Cc3ccc(Cl)cc3)c2C)no1	-3.1%	0.0%	2.9%	?
CC(=O)N1c2c(cc(Br)cc2S(=O)(=O)N2CCN(C(=O)c3ccco3)CC2)CC1C (configuration not stated)	10.4µM*	-3.1%	-4.8%	.
CC(=O)N1c2ccc(S(=O)(=O)N(C)CC(=O)N3CCCC3)cc2CC1C (configuration not stated)	-4.4%	-0.9%	-1.5%	?
CCN(CC)C(=O)c1[nH]cnc1C(=O)N[C@@H](CCCCNC(=O)OC(C)(C)C)C(=O)OC(C)(C)C	?	35.2%	-0.8%	?
COc1ccc(-n2[nH]c3c(cnc4ccccc43)c2=O)cc1	.	0.0%	.	.
CCc1ccc(OCC(=O)Nc2ccc(-c3nc4ccccc4o3)c(O)c2)cc1	50.6%	15.6%	1.9%	?
CCCC(c1nnnn1Cc1ccccc1)N1CCC(C(N)=O)CC1 (configuration not stated)	-24.8%	-8.1%	9.9%	-9.9%
CCOC(=O)c1ccccc1NC(=O)COc1coc(CN2CCc3ccccc32)cc1=O	?	?	-4.0%	11.7µM*
COc1ccc(CSc2nc3ccccc3c(=O)n2CCCN2CCOCC2)cc1F	?	-18.1%	-5.4%	8.28µM*
Nc1nc(Nc2cccc(Cl)c2)nc(NCc2ccco2)c1[N+](=O)[O-]	?	-3.2%	-3.7%	?
Cc1ccc(OCC(=O)Nc2c(C)nn(-c3ccccc3)c2C)c(Br)c1	?	-3.1%	-3.7%	-2.0%
COc1ccc(CCNC(=O)C2CCN(C(=O)c3ccc(Cl)cc3)CC2)cc1OC	-8.5%	-2.2%	1.5%	-16.7%
CCOC(=O)C(CCC(=O)O)(CCC(C)C)c1csc(N)n1 (configuration not stated)	.	-2.9%	-9.0%	-5.3%
CCc1ccc(-n2nc3cc(C)c(N)cc3n2)cc1	183.8%	0.2%	-2.7%	13.1µM*
O=[N+]([O-])c1ccc2c3n([n+]([O-])c2c1)CCN=C3c1ccc(Cl)cc1	11.7µM*	19.7%	2.5%	?
O=C(CN1CCN(c2ccccc2)CC1)Nc1ccccc1C(=O)NCCc1ccccc1	.	2.9%	.	.
O=C(NCc1cccnc1)C1CCCN(Cc2cnn(-c3ccccc3)c2-n2cccc2)C1 (configuration not stated)	.	-10.4%	9.0%	11.7µM*
Cn1nnnc1SCCNCc1ccccc1OCc1ccc(Cl)cc1	?	?	-17.6%	11.7µM*
C=CCCN(C1CCCC1)S(=O)(=O)c1ccccc1Br	?	74.3%	-3.7%	14.7µM*
CCSC(C)CC1C/C(=N/O)c2c(CC)noc2C1 (configuration not stated)	14.7µM*	-8.7%	?	7.5%
COc1ccc([C@H]2[C@H](C(=O)C(C)(C)C)N3N=Cc4ccccc4C3[C@]23N=C(c2ccccc2)OC3=O)cc1OC (some centres not stated)	?	1.2%	-2.7%	?
O=[N+]([O-])c1cc(C(F)(F)F)cc([N+](=O)[O-])c1N1CCN(S(=O)(=O)c2ccccc2)CC1	?	-13.9%	11.3%	14.7µM*
CCOC(=O)CCc1c(C)nc(SCCN2CCCC2)c(C#N)c1C	?	26.4%	8.9%	5.22µM*
SMILES	Pf growth 48h	AMA1 RON2 block	SARS PLpro yeast	Pf growth 96h
Cc1c(NC(=O)CCC(=O)N2CCCCC2)c(=O)n(-c2ccccc2)n1C	0.6%	-0.2%	4.0%	0.828µM*
Cc1c(NC(=O)OCCSc2nc(N(C)C)nc(N(C)C)n2)sc(=S)n1C	-19.0%	1.4%	.	0.4%
Cc1cc(NC(=O)c2cc(C(C)C)on2)nn1Cc1ccc(Cl)cc1	.	9.8%	-19.7%	9.28µM*
COc1ccc2cc(CCNC(=O)c3cc4ccccc4o3)c(=O)[nH]c2c1	37.0%	-9.9%	0.7%	1.47µM*
CC(C)CCNc1nc(N)c([N+](=O)[O-])c(NCC2CCCO2)n1 (configuration not stated)	?	-6.1%	-1.4%	?
COc1ccc(-c2nn(-c3ccccc3)cc2C(=O)NCC(c2cccs2)N2CCOCC2)cc1 (configuration not stated)	13.1µM*	-21.5%	0.0%	?
Cc1ccccc1N(CC(=O)N1CCOCC1)S(C)(=O)=O	?	2.7%	0.2%	7.6%
CC(C)(C)n1nnnc1C(c1cccs1)N(Cc1cccnc1)Cc1ccccc1Cl (configuration not stated)	2.94µM*	-10.6%	?	110.3%
O=c1[nH]c(-c2cccnc2)nc2ccccc12	3.1%	8.0%	-5.9%	.
CC(=N\O)/C(CN(C)C)=N/O	19.7%	6.7%	.	10.4µM*
COc1ccc(OC)c(C2c3[nH]c4ccccc4c3C[C@H]3C(=O)N(C4CC4)CC(=O)N23)c1 (some centres not stated)	?	3.6%	1.8%	?
O=C(Nc1cccc2ccccc12)NC1CCCCC1	45.2%	-2.0%	-2.3%	0.828µM*
COc1ccc(OC)c2[nH]c(=O)c(CCNC(=O)c3ccc(S(=O)(=O)N4CCCCC4)cc3)cc12	9.28µM*	0.5%	-1.1%	54.8%
O=C(Nc1cccnc1)c1ccc2c(c1)C(=O)N(Cc1cccnc1)C2=O	2.9%	-7.3%	-1.3%	9.28µM*
CN1CCN(c2ccc(NC(=O)c3sc4ccccc4c3Cl)cc2)CC1	137.8%	-27.7%	-7.3%	21.6%
CCc1nc2c(c(=O)[nH]1)C1(CCCC1)Cc1ccccc1-2	1.7%	?	2.2%	?
CC(C)Cn1c(C(C)C)nc([N+](=O)[O-])c1S(=O)(=O)c1ccc(F)cc1	10.4µM*	-17.5%	-0.3%	?
O=C(OCCCN1CCCCC1)c1ccc(O)cc1	25.2%	4.0%	-1.5%	2.62µM*
Oc1ccc(Br)cc1-c1nc2cnccn2c1NC1CCCC1	2.62µM*	24.0%	-35.8%	-3.7%
CN(C)CCNc1nc2c(c(=O)[nH]c(=O)n2C)n1CCOc1ccccc1	.	26.9%	0.3%	2.0%
CCN(CC)S(=O)(=O)c1ccc(N2CCOCC2)c(NC(=O)c2cccc3ccccc23)c1	?	4.5%	-15.0%	?
Cc1ccc(CN2CC[C@H]3C=CCc4cccc(c43)C2)cc1	5.22µM*	-25.5%	0.9%	?
CSCCC(NC(=O)c1ccccc1)C(=O)N1CC=C(c2ccccc2)CC1 (configuration not stated)	9.28µM*	-1.5%	-0.4%	?
Cc1ccc(C(NC(=O)c2ccccc2)C(Cl)(Cl)Cl)cc1 (configuration not stated)	11.7µM*	14.9%	3.3%	?
CCOc1ccc(NC(=O)CCNc2c(N3CCCC3)c(=O)c2=O)cc1	2.3%	-0.5%	2.7%	53.9%
O=C(CSc1ncnc2nc[nH]c12)N1CCN(c2ccccc2)CC1	-28.0%	-0.4%	2.2%	-15.9%

Bioassay records from PubChem.
